From PubChem BioAssay
Activity calls are given as the source filed them.

Tests used:
[1] = system: Human papillomavirus type 1a protein E7 (residues 44-93); experiment: HPV1a E7 fragment binders on microarrays, primary screen, biochemical, small-molecule microarray, residues 44-93, 635 nm fluorescence (AID 1108); conditions: small-molecule microarray binding, fluorescence 635 nm; higher = more signal;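 also: E7 fragment applied at 1 µg/mL in TBST for 1 h at 4 C; score combines spot fluorescence with its signal to noise ratio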
[2] = modulators of HCV replicon luciferase signal, primary screen, HCV replication inhibitor project, Huh7 cells, luciferase reporter (AID 1109); conditions: 48 h, higher = more signal;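 also: huh7 hepatoma cells harbouring a luciferase neomycin HCV replicon reporter; luciferase luminescence as measure of HCV replicon replication; test concentration not given here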
[3] = molecular target: Left-right determination factor 2 (Homo sapiens) (UniProt O00292); experiment: LEFTY2 binders on small-molecule microarrays, primary screen, biochemical, small-molecule microarray, 635 nm fluorescence scan (AID 1110); conditions: LEFTY2 binding, higher = more signal
Sequence of Left-right determination factor 2 (Homo sapiens) (O00292 whole entry, looked up): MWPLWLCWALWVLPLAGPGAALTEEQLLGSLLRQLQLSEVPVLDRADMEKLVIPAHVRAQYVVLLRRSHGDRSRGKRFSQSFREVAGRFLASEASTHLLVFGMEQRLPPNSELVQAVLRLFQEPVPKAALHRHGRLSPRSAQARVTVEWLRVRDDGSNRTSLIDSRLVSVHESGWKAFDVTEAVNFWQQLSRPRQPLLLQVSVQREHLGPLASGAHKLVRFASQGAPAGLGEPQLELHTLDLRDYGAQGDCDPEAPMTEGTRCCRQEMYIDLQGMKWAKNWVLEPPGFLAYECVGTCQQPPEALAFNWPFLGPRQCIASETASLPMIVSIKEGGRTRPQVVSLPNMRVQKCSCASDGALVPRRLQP

[4] = molecular target: Calmodulin-1 (Homo sapiens) (UniProt P0DP23); experiment: CALM1 binders on microarrays, EGTA buffer, profiling panel, biochemical, small-molecule microarray, Cy5-labelled CALM1 (AID 1111); conditions: Cy5-CALM1 binding fluorescence, higher = more signal;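 also: labelled calmodulin applied in Tris saline Tween buffer holding calcium plus EGTA and DTT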
[5] = molecular target: Calmodulin-1 (Homo sapiens) (UniProt P0DP23); experiment: calcium-bound CALM1 binders on microarrays, profiling panel, artefact control for SMM control-protein annotation, biochemical, small-molecule microarray, Cy5-labelled CALM1, plus calcium (AID 1112); conditions: Cy5-CALM1 binding fluorescence, higher = more signal;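 also: score merges spot fluorescence with signal to noise from triplicate slides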
[6] = small-molecule microarray binders of probe aWnt5a, primary screen, biochemical, biotinylated probe, 635/667 nm fluorescence (AID 1113); conditions: higher = more signal;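 also: score merges 667 nm fluorescence intensity with signal-to-noise per printed feature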
[7] = small-molecule microarray binders of probe aShh, primary screen, biochemical, biotinylated probe, 635/667 nm fluorescence (AID 1114); conditions: higher = more signal;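 also: probe is biotin-labelled aShh protein from a stem cell growth factor screen; measures binding of labelled protein to compounds printed on the slide; score merges feature fluorescence at 667 nm with signal-to-noise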
[8] = small-molecule microarray binders of probe aNog, primary screen, biochemical, biotinylated probe, 635/667 nm fluorescence (AID 1115); conditions: higher = more signal;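 also: probe is biotinylated aNog protein used at 0.15 µg/mL for 1 h at 4 C; z-score combines 667 nm fluorescence of each spot with its signal to noise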
[9] = molecular target: Torsin-1A-interacting protein 1 (Homo sapiens) (UniProt Q5JTV8); experiment: LAP1 binders from COS7 cell lysate, primary screen, small-molecule microarray, 635/667 nm fluorescence (AID 1116); conditions: COS7-hLAP1 lysate binding, 635 nm fluorescence, higher = more signal
Sequence of Torsin-1A-interacting protein 1 (Homo sapiens) (Q5JTV8 whole entry, looked up): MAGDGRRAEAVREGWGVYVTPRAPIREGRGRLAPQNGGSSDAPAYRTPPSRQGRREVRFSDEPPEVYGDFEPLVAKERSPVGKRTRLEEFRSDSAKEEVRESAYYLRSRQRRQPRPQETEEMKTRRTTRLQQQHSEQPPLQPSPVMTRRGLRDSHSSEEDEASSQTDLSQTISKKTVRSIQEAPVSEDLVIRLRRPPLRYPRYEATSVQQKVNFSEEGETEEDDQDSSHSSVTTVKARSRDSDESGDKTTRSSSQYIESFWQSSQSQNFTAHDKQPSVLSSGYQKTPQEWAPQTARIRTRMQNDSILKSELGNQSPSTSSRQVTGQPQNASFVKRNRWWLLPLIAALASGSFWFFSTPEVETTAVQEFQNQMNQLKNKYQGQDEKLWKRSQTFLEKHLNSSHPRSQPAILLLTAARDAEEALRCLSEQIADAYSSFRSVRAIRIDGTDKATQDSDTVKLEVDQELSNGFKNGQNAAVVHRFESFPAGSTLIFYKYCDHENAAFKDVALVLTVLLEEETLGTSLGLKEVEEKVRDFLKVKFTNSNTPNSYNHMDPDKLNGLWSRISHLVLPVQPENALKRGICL

[10] = molecular target: Alpha-bungarotoxin (Bungarus multicinctus) (UniProt P60615); experiment: alpha-bungarotoxin binders on microarray, profiling panel, artefact control for SMM control protein annotation, biochemical, small-molecule microarray, Alexa647 label, 635/667 nm fluorescence (AID 1117); conditions: alpha-BTX-A647 binding fluorescence, higher = more signal
Sequence of Alpha-bungarotoxin (Bungarus multicinctus) (P60615 whole entry, looked up): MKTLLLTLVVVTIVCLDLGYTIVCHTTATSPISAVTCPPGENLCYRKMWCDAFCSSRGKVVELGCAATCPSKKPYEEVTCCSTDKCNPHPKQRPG

Albumin (Bos taurus) = Albumin (Bos taurus) (UniProt P02769); experiment: bovine serum albumin binders on microarray, profiling panel, artefact control for SMM control protein annotation, biochemical, small-molecule microarray, Alexa647 label, 635/667 nm fluorescence (AID 1118); conditions: BSA-A647 binding, fluorescence 635 nm, higher = more signal;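 also: score merges 667 nm emission intensity and signal-to-noise per printed compound spot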
Sequence of Albumin (Bos taurus) (P02769 whole entry, looked up): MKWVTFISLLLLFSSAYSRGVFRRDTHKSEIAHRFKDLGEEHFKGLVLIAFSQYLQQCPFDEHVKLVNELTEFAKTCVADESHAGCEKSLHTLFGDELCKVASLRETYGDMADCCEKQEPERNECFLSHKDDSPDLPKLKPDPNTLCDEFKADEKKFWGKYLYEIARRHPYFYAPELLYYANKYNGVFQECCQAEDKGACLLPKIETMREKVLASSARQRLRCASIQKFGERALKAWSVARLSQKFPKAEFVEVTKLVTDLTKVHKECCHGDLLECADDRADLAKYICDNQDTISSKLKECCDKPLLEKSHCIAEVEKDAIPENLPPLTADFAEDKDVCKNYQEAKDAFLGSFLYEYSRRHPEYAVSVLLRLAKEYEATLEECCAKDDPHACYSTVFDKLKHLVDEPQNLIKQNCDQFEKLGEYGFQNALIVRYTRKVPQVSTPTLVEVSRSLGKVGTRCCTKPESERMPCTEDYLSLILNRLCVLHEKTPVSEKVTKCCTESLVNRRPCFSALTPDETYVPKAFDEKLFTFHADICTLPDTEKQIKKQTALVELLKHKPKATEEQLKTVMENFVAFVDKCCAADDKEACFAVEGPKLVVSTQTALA

[11] = small-molecule microarray binders of probe aXIP, primary screen, biochemical, NeuroSMM set, 635/667 nm fluorescence (AID 1119); conditions: higher = more signal, called active from +8 up or from −8 down;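 also: probe is the protein aXip251-270 applied at 1 µg/mL to compound-printed slides; binding of probe to printed compounds measured as 667 nm fluorescence plus signal to noise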
[12] = small-molecule binders of probe aNOTCH3, primary screen, biochemical, small-molecule microarray, 635/667 nm fluorescence (AID 1120); conditions: higher = more signal;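 also: probe is a biotin-tagged antibody raised against NOTCH3 rather than NOTCH3 protein; score merges spot fluorescence near 667 nm with spot signal to noise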
[13] = small-molecule binders of probe aNOTCH2, primary screen, biochemical, small-molecule microarray, 635/667 nm fluorescence (AID 1121); conditions: higher = more signal;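 also: score merges feature fluorescence read at 667 nm with its signal to noise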
[14] = molecular target: Carbonic anhydrase 2 (Homo sapiens) (UniProt P00918); experiment: CAII small-molecule binders, profiling panel, biochemical, small-molecule microarray, Alexa647-labelled CAII (AID 1122); conditions: CAII-A647 binding fluorescence, higher = more signal
[15] = COS7 lysate on small-molecule microarray, probe aHis, 635 nm (AID 1123); conditions: COS7 cell lysate, fluorescence, higher = more signal;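 also: z-score combines 667nm fluorescence intensity with signal-to-noise per printed compound spot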
[16] = compound binding in COS7 lysate, probe aLAP1, primary screen, cell lysate, small-molecule microarray (AID 1124); conditions: probe aLAP1, fluorescence, higher = more signal;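 also: lysate comes from COS7 cells expressing LAP1 and is applied at 0.3 µg/mL; score merges spot fluorescence near 667 nm with signal-to-noise over triplicate slides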
Sam68 (KHDRBS1) = experiment: Sam68 small-molecule binders, primary screen, biochemical, small-molecule microarray, 635 nm fluorescence (AID 1125); conditions: small-molecule microarray binding, higher = more signal;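 also: score merges 667 nm channel intensity with signal to noise over triplicate slides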
[17] = system: Chordin-like protein 2 (CHRDL2); experiment: CHRDL2 small-molecule binders, primary screen, biochemical, small-molecule microarray, 635 nm fluorescence (AID 1126); conditions: small-molecule microarray binding, fluorescence 635 nm; higher = more signal;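 also: printed compound slides probed with Chrdl2 protein at 4 µg/mL for 1 h at 4 C; score merges 667 nm emission intensity with signal to noise over three replicate slides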
[18] = molecular target: Concanavalin-A (Canavalia ensiformis) (UniProt P02866); experiment: ConA small-molecule binders, primary screen, artefact control for SMM control protein annotation, biochemical, small-molecule microarray, Alexa647 label, 635 nm (AID 1127); conditions: ConA-A647 binding fluorescence, higher = more signal;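 also: z combines 667 nm emission intensity with signal-to-noise across three replicate slides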
Sequence of Concanavalin-A (Canavalia ensiformis) (P02866 whole entry, looked up): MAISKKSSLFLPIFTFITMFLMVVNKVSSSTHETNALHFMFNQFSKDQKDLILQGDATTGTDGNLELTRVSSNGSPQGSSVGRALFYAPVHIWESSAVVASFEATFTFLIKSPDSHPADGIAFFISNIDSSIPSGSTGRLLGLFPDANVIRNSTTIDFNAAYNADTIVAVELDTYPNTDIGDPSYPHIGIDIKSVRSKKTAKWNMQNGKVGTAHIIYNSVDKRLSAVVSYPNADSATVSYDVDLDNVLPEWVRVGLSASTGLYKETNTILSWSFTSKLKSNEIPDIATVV

Row | Structure (SMILES) | composite z-score [1] | z-score [2] | composite z-score [3] | composite z-score [4] | composite z-score [5] | composite z-score [6] | composite z-score [7] | composite z-score [8] | composite z-score [9] | composite z-score [10] | composite z-score (Albumin (Bos taurus)) | composite Z-score [11] | composite z-score [12] | composite z-score [13] | composite z-score [14] | composite z-score [15] | composite z-score [16] | composite z-score (Sam68 (KHDRBS1)) | composite z-score [17] | composite z-score [18]
1 | C=CCC(OC(C)=O)[C@@H]1[C@@H](N(Cc2ccc(-c3cccc(C(F)(F)F)c3)o2)C(=O)c2ccc(-c3ccccc3)cc2)c2cc(OCCCO)ccc2N1C(=O)c1ccc2ccccc2c1 (stereo not given in full) | -0.701 | -0.514 | 0.27 | 0.0114 | 0.255 | -0.119 | 0.0121 | -0.399 | 0.33 | 0.0035 | -0.192 | -0.0127 (inactive) | 0.0445 | -0.0707 | 0.323 | 0.234 | -0.376 | -0.689 | 0.0823 | -0.654
2 | O=C(NCc1ccc(F)cc1)[C@H]1C[C@H]2C(=O)N3CCC[C@H]3C(=O)N2[C@H]1c1ccc(O)cc1 | -0.512 | 0.85 | 0.124 | -0.178 | -0.386 | -0.176 | -0.366 | -0.344 | 0.424 | -0.374 | -1.3 | 0.081 (inactive) | -0.303 | -0.198 | -0.0109 | -0.136 | 1.09 | -0.732 | 0.857 | 0.72
3 | CC(C)C(CO)N1C(=O)[C@@H]2C3C(=O)OCCC/C=C\[C@H]3OC23C=CCN(Cc2ccccc2)C(=O)[C@@H]13 (stereo not given in full) | -1.78 | 0.537 | -1.05 | -0.969 | 0.574 | -0.0643 | 0.254 | -0.103 | 1.14 | -1.68 | -1.25 | -0.157 (inactive) | -0.159 | -0.11 | 0.902 | 0.708 | 1.5 | -0.173 | -1.11 | -1.67
